Holding throughout (assay): MAPPIT interaction score (arbitrary units); higher = stronger binary interaction signal, active = hit call of the paper
The target in one experiment is CG31523. The following applies: MAPPIT configuration: N-C; pair source set: screen_3.
A further experiment has as its target EMC5. The conditions noted are these: MAPPIT configuration: N-C; pair source set: screen_3.
The target in the next experiment is RNASEK. The conditions noted are these: MAPPIT configuration: N-C; pair source set: screen_3.
The target in the next experiment is CG32182. The following applies: MAPPIT configuration: N-N; pair source set: RRS.
A further experiment addresses CG31121. The conditions noted are these: MAPPIT configuration: N-N; pair source set: Curagen_high_conf.
In another experiment the target is CG32425. The following applies: MAPPIT configuration: N-C; pair source set: screen_3.
A further experiment has as its target CG5327. The conditions noted are these: MAPPIT configuration: N-C; pair source set: screen_3.
For a further experiment, the target named is CG31550. The following applies: MAPPIT configuration: N-N; pair source set: Lit-BS-16.
The next experiment concerns the target GstE2. The conditions noted are these: MAPPIT configuration: N-N; pair source set: Finley_Y2H.
The next experiment concerns the target PAN3. The conditions noted are these: MAPPIT configuration: N-N; pair source set: Lit-BS-16.
Another experiment deals with Rbp6. The following applies: MAPPIT configuration: N-N; pair source set: Finley_Y2H.
A further experiment deals with CG31600. The conditions noted are these: MAPPIT configuration: N-C; pair source set: screen_4.
The target of another experiment is CG3085. The conditions noted are these: MAPPIT configuration: N-C; pair source set: screen_3.
For a further experiment, the target named is CG8281. The following applies: MAPPIT configuration: N-N; pair source set: screen_1.
A further experiment has as its target Gale. The following applies: MAPPIT configuration: N-N; pair source set: DPIM.
The target in the next experiment is PHDP. The conditions noted are these: MAPPIT configuration: N-N; pair source set: Finley_Y2H.
The target in the next experiment is Vsx2. The following applies: MAPPIT configuration: N-N; pair source set: Finley_Y2H.
The next experiment addresses eco. The conditions noted are these: MAPPIT configuration: N-N; pair source set: screen_1.

Data on seven molecules can be found in the supplement of paper PMC10105736.

Values without a mark were called inactive.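 Rule for the calls: active = MAPPIT score above the 99th percentile of random reference set scores in the same batch; inactive = at or below it.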
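Note: HEK293T cells with Epo stimulation, STAT-responsive firefly luciferase reporter, fold induction versus unstimulated cells divided by the larger fold induction of two negative controls lacking either bait or prey.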

B1: CG33169 (protein)
chain: MRQLKGKVKETRKQKKERKLDNLETQAKIRTVVLPALGVLAVFLVLFVYLKTRPAVLA
As to B1, the values for the MAPPIT interaction score with CG31523, with EMC5 and with RNASEK were 0.414, -0.647 and 0.381, respectively.

B2: RpS3A (protein)
chain: MAVGKNKGLSKGGKKGGKKKVVDPFSRKDWYDVKAPNMFQTRQIGKTLVNRTQGQRIASDYLKGRVFEVSLADLQKDIDPERSFRKFRLIAEDVQDRNVLCNFHGMDLTTDKYRSMVKKWQTLIEAIVEAKTVDGYLLRVFCIGFTAKDQQSQRKTCYAQQSQVRKIRARMTDIITNEVSGADLKQLVNKLALDSIAKDIEKSCQRIYPLHDVYIRKVKVLKKPRFDVSKLLELHGDGGGKSVEAVVSSEGAVIDRPEGYEPPVQEAV
Consider B2, for which the MAPPIT interaction score with CG32182 was 0.147.

B3: Hsc70-5 (protein)
chain: MLRVPKFLPRLARQAGVVPSHMSGASSMFRNLPGASNGISSQLRYKSGEVKGAVIGIDLGTTNSCLAVMEGKQAKVIENAEGARTTPSHVAFTKDGERLVGMPAKRQAVTNSANTFYATKRLIGRRFDDPEVKKDITNLSYKVVKASNGDAWVSSTDGKVYSPSQIGAFILMKMKETAEAYLNTPVKNAVVTVPAYFNDSQRQATKDAGQIAGLNVLRVINEPTAAALAYGMDKTEDKIIAVYDLGGGTFDISILEIQKGVFEVKSTNGDTLLGGEDFDNHIVNFLVAEFKKDSGIDIRKDNIAMQRLKEAAEKAKCELSSSQQTDINLPYLTMDAAGPQHMNLKLTRSKLESLVGDLIKRTIQPCQKALSDAEVSKSEIGEVLLVGGMTRMPKVQSTVQELFGRQPSRSVNPDEAVAVGAAVQGGVLAGDVTDVLLLDVTPLSLGIETLGGVFTRLISRNTTIPTKKSQVFSTASDGQTQVEIKVHQGEREMANDNKLLGSFTLVGIPPAPRGVPQIEVVFDIDANGIVHVSAKDKGTGKEQQIVIQSSGGLSKDEIENMIKKAEEYATADKQKRELIEIVNQGESIVHDTETKMEEFKSQLPAEECEKLKKEIADLRTLLANKETADLEEVRKATSSLQQSSLKLFELAYKKMSAERESNAGAGSSDSSSSSDTSGEAKKEEKN
Turning to B3, in the experiment with CG31121, the MAPPIT interaction score is 0.0518.

B4: hth (protein)
chain: MAQPRYDDGLHGYGMDSGAAAAAMYDPHAGHRPPGLQGLPSHHSPHMTHAAAAAATVGMHGYHSGAGGHGTPSHVSPVGNHLMGAIPEVHKRDKDAIYEHPLFPLLALIFEKCELATCTPREPGVQGGDVCSSESFNEDIAMFSKQIRSQKPYYTADPEVDSLMVQAIQVLRFHLLELEKVHELCDNFCHRYISCLKGKMPIDLVIDERDTTKPPELGSANGEGRSNADSTSHTDGASTPDVRPPSSSLSYGGAMNDDARSPGAGSTPGPLSQQPPALDTSDPDGKFLSSLNPSELTYDGRWCRREWSSPADARNADASRRLYSSVFLGSPDNFGTSASGDASNASIGSGEGTGEEDDDASGKKNQKKRGIFPKVATNILRAWLFQHLTHPYPSEDQKKQLAQDTGLTILQVNNWFINARRRIVQPMIDQSNRAVYTPHPGPSGYGHDAMGYMMDSQAHMMHRPPGDPGFHQGYPHYPPAEYYGQHL
Turning to B4, the values for the MAPPIT interaction score with CG32425 and with CG5327 were 3.41 and 3.17, respectively.

B5: CycB (protein)
chain: MVGTTLKMRGDENASENFKQVQLKKLTVPSMEATTKRAALGDLQNRGISRPIAAKDAAQKDSKDLKLTDALRNAKARVDSHWKKQPLGSTNGNGNGAVPPKVNEGGVSAFLRSNSVRNRVPTKTTVEPTKVTVKSSSSENVNEPTLKREDSNLSKKSLTKLRAALAKPVMGVSGIRREPVAVSRKEAETKKELPETKKDSLEVKKDATRMPLIRGNSAVTTTTSTMPTTMSLSSKRLAGIEDIDANDKENLVLVSEYVNDIYDYLYQVELEQPIHKDHLAGQKEVSHKMRAVLIDWINEVHLQFHLAAETFQLAVAIIDRYLQVVKDTKRTYLQLVGVTALFIATKYEELFPPAIGDFVFITDDTYTARQIRQMELQIFKAIDCNLSRPLPIHFLRRYSKAAGAEDEHHTMSKYFIELASVDYEMATYRPSEIAAASLFLSLHLLNGNHRAGTGFNDRHWTPTLTFYSRYSAAHLRPITRLIAKLARDAPQAKLKAIYNKYQGSKFQKIALRTELTGALMDSIVGQSQRK
With B5, the MAPPIT interaction score in the experiment with CG31550 is 0.517; in the experiment with GstE2 it was 0.748; with PAN3 it was 0.557; in the experiment with Rbp6 it was 0.383.

B6: zetaTry (protein)
chain: MSSSWIVGLLAFLVSLVALTQGLPLLEDLDEKSVPDGRIVGGYATDIAQVPYQISLRYKGITTPENPFRHRCGGSIFNETTIVTAAHCVIGTVASQYKVVAGTNFQTGSDGVITNVKEIVMHEGYYSGAAYNNDIAILFVDPPLPLNNFTIKAIKLALEQPIEGTVSKVSGWGTTSPGGYSSNQLLAVDVPIVSNELCDQDYEDFGDETYRITSAMLCAGKRGVGGADACQGDSGGPLAVRDELYGVVSWGNSCALPNYPGVYANVAYLRPWIDAVLAGL
Take B6: the MAPPIT interaction score with CG31600 is 0.866.

B7: PolZ2 (protein)
chain: MQAEIKADIIVEAMEVLVNHILYVRGIYPSHIFKMKRMYNSPIYVSIFPPLNNYLAGVLKSAQELLRRRELQCLELIVYQKENEKLESYKMQLETQRSGLPAEDHLMEFEQNMRSVIYKISQRLNQAPKLPAGSCQFKVHLHTTQEAFIRFSHDSQYQEFPWLQTQKTESQATGRTVYLLPLARVDDLGLKMDVLIVN
As to B7, the MAPPIT interaction score is 1.42 with CG3085; 1.67 with CG8281; 0.112 with Gale; -0.0614 in the experiment with PHDP; 0.017 in the experiment with Vsx2; 0.29 with eco.
